Measurements published in PubChem BioAssay (Tox21).
“And” between values parts separate entries of the source, which are not always exact repeats. Equal entries are not always repeated. Records with an inconclusive call do not appear. A call without a number means that no potency is given here. More than one record can exist for a structure, and the calls need not agree. The source made the active and inactive calls. Calls come from the whole dose curve; as a rule, active = well fitted activation curve with a large enough effect in the repeat runs; inconclusive = weak or mixed curves; inactive = flat fitted curve, though single readings scatter.

experiment: A CellTox Green Cytotoxicity Assay to monitor cytotoxicity in HepG2 cells - 8 hour (AID 1224890); details: CellTox Green fluorescence; series mostly up to 76.8 µM; note: nearly all actives have a fitted effect of over 45% in size
In short: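 Nonlytic assay: viable cells exclude the dye, so fluorescence scales with cell death. HepG2 at 600 cells/well, compounds added after 5 h, signal read across 40 h.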
Potency is the fitted concentration of half-maximal effect.

| Structure (SMILES) | Potency |
| --- | --- |
| C=CC(C)(CCC=C(C)C)OC(=O)c1ccccc1N (stereo not given) | inactive |
| O=C(N/N=C/c1ccc([N+](=O)[O-])o1)c1cc([N+](=O)[O-])cc([N+](=O)[O-])c1O | inactive |
| CC(O)CN1CCN(CC(=O)[O-])CCN(CC(=O)[O-])CCN(CC(=O)[O-])CC1.[Gd+3] (stereo not given) | inactive |
| CCc1cnc(C2=NC(C)(C(C)C)C(=O)N2)c(C(=O)O)c1 (stereo not given) | inactive |
| CCOP(=O)(SC(C)CC)N1CCSC1=O (stereo not given) | inactive |
| CCCCCCCCn1sccc1=O | 25.7 µM (active) |
| C1CS1 | inactive |
| CN(C)c1ccc(N=O)cc1 | inactive |
| CC(C)(C)NCC(O)c1cc(Cl)c(N)c(C(F)(F)F)c1 (stereo not given) | inactive |
| Cc1ncc(C[n+]2csc(CCO)c2C)c(N)n1 | inactive |
| CCC1CCC(=O)O1 (stereo not given) | inactive |
| CC1(C)CC(=O)CC(C)(C)N1[O] | inactive |
| O=C(O)C(Cl)(Cl)Br | inactive |
| CC1(C)[C@H](C(=O)O[C@H](C#N)c2cccc(Oc3ccccc3)c2)[C@@H]1C=C(Br)Br | inactive |
| Nc1ccccc1C(=O)OCCc1ccccc1 | inactive and 24.5 µM (active) |
| CN1CC[C@]23c4c5ccc(O)c4O[C@H]2[C@@H](O)CC[C@H]3[C@H]1C5 | inactive |
| C[C@H]1O[C@H](OC2[C@@H](O)[C@@H](O)C(O)[C@H](O)[C@H]2O)[C@@H](N)C[C@@H]1N=C(N)C(=O)O (stereo not given in full) | inactive |
| CC(C)c1ccc(OP(=O)(Oc2ccc(C(C)C)cc2)Oc2ccc(C(C)C)cc2)cc1 | inactive |
| CCOP(=O)(O)C(N)=O | inactive |
| SCc1ccccc1 | inactive |
